Assay results as given in PubChem BioAssay AID720584 (National Center for Advancing Translational Sciences (NCATS), 2013).
The list shows a part of the results. Inconclusive results are not listed. The source made the active and inactive calls. Calls come from the whole dose curve; as a rule, active = well fitted inhibition curve with a large enough effect; inconclusive = small, poorly fitted or top-dose-only effect; inactive = flat fitted curve, though single readings scatter.

system: Trypanosoma brucei pyruvate kinase (TbPYK); assay: qHTS of Trypanosoma Brucei Inhibitors: Orthogonal Assay for Cherry-picked Compounds; details: recombinant TbPYK, ADP-Glo luminescence, 60 min; note: nearly all actives have a fitted effect of over 75% in size
From the text: Members of the Trypanosomatidae family of parasitic protozoans cause a spectrum of diseases throughout the tropical and subtropical world. Sleeping sickness, caused by two subspecies of Trypanosoma brucei, is endemic to areas of sub-Saharan Africa, while Chagas' disease, a manifestation of Trypanosoma cruzi infection, is prevalent throughout Central and South America. In addition, many species of Leishmania are responsible for a range of cutaneous and visceral diseases, causing ulcers, destructive lesions and kalaazar, a lethal infection of the viscera. These diseases cause severe public health and economic burdens on populations that are often already caught in a tragic cycle of poverty, poor nutrition and disease. Collectively, parasites of the trypanosomatid family infect 30 million people worldwide (~500 million live in endemic areas), and account for ~130K deaths annually. Existing treatments have developed little in the past 50 years, and suffer from toxicity, poor efficacy and resistance; the goal of this project is to develop lead drugs that will be suitable for entry into pre-clinical trials. […] Glycolysis in axenically cultured T. cruzi, representing the intracellular pathogenic stage, is also essential for these parasites. {Engel, 1987} This project aims to discover and optimize selective inhibitors of the glycolytic enzyme pyruvate kinase (PYK) from Trypanosoma brucei, the parasite that causes sleeping sickness. […] While the primary qHTS provides a luminescence-based detection of TbPyK by measuring ATP production, the orthogonal assay will measure the amount of ADP substrate remaining. […]
Briefly, 2 uL of substrate/TbPYK buffer (all columns but column 4) are dispensed into Greiner white solid-bottom 1536-well assay plates. […] ADP-Glo reagent II is then added (5 uL), followed by a 10 minute room temperature incubation, before being transferred to a ViewLux high-throughput CCD imager (PerkinElmer), wherein single end-point measurements of luminescence are acquired using a clear filter. […]
Potency is the fitted concentration of half-maximal effect.

SMILES | Potency
Cc1ccc2c(c1)=C/C(=C\c1c(O)[nH]c(=O)[nH]c1=O)C(=O)N=2 | 25.1 µM (active)
COc1ccc(N2C(=O)/C(=C/c3ccco3)C(=O)NC2=S)cc1 | 6.31 µM (active)
O=C1NC(=O)N(c2ccccc2)C(=O)/C1=C/c1ccc([N+](=O)[O-])s1 | 14.1 µM (active)
